In PubChem BioAssay (NCI):
About 83,000 compounds went through this panel and 20% of them were active in at least one assay; those are over-represented in the sample as a whole.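 Cell lines were cultured in 96-well plates, exposed to a single compound concentration, and assessed for percent growth 48 hours later.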 Values without a mark were called inactive. The source made the active and inactive calls. The calls were made as follows: active = growth percent below 10; inactive = the rest.

Key:
Experiment in all cases: NCI-60 one-dose screen, 48 h (100 = growth as untreated, 0 = no growth, -100 = all killed)
Details in all cases: 10 µM unless noted
DU-145 prostate = test system: DU-145 prostate
K-562 leukemia = test system: K-562 leukemia
MALME-3M melanoma = test system: MALME-3M melanoma
MDA-MB-231 breast = test system: MDA-MB-231 breast
RXF 393 renal = test system: RXF 393 renal
SF-268 CNS = test system: SF-268 CNS
SF-295 CNS = test system: SF-295 CNS
SF-539 CNS = test system: SF-539 CNS
UACC-257 melanoma = test system: UACC-257 melanoma
M14 melanoma = test system: M14 melanoma

Row | SMILES | growth (DU-145 prostate) | growth (K-562 leukemia) | growth (MALME-3M melanoma) | growth (MDA-MB-231 breast) | growth (RXF 393 renal) | growth (SF-268 CNS) | growth (SF-295 CNS) | growth (SF-539 CNS) | growth (UACC-257 melanoma) | growth (M14 melanoma)
1 | CCN1CCN(c2cc(C(=O)Nc3cccc(Nc4ccc5c(OC)cccc5n4)c3)cc(C(F)(F)F)c2)CC1 | 23.3% | -29.8% (active) | -59.6% (active) | 9.58% (active) | 17.3% | 32.8% | 14% | 19.5% | -40.3% (active) | -41.9% (active)
2 | Cc1nc2ccccc2c(/C=C/c2ccc(Br)cc2)c1C(=O)/C=C/c1ccccc1 | -3.75% (active) | 7.54% (active) | -28.4% (active) | 11.9% | -71.3% (active) | 51.9% | 4.22% (active) | -62.7% (active) | -4.07% (active) | 6.49% (active)
3 | C#CCOc1cccc(Nc2c(Cl)c(CCl)nc3ccc(Oc4ccccc4)cc23)c1 | 43.8% | 15% | 68.4% | 33.2% | 78.6% | 18.8% | 88.7% | 80.7% | 90% | 47.7%
4 | Cc1cccc(C)c1NC(=O)Nc1ccccc1 | 9.29% (active) | 102% | 98.4% | 96.9% | 87.3% | 96.1% | 66.7% | 108% | 98.2% | 109%
5 | CNC1=C(Br)C(=O)c2c(C(=O)OC)c(C)nc(C)c2C1=O | 57.9% | 64.4% | -26.6% (active) | 71.6% | 63.5% | 73.5% | 78.3% | 82.8% | 56.1% | 31.4%
6 | O=C(O)c1cc2ccccc2s1 | 124% | 107% | 130% | 104% | 110% | 107% | 97.8% | 101% | 105% | 110%
7 | COc1ccccc1-c1nc2ccc3[nH]ncc3c2c2c1CCCC2 | 73.5% | 83.3% | 99.2% | 62.4% | 51.2% | 55.6% | 70.5% | 50.5% | 86.4% | 76.3%
8 | CC1(C)CC[C@]2(CO)CC[C@]3(C)C(=CC[C@@H]4[C@@]5(C)CCNCC(C)(C)[C@@H]5CC[C@]43C)[C@@H]2C1 | 81.5% | 7.94% (active) | 63.1% | 73.7% | 61.6% | 105% | 97.6% | 85.8% | 9.86% (active) | -2.42% (active)
9 | CCN(CC)CCCNc1cc(OC)cc2cccnc12 | 105% | 81.4% | 133% | 89.5% | 96.5% | 96.5% | 105% | 101% | 107% | 127%
10 | Cc1cc([N+](=O)[O-])ccc1NC(=O)c1ccc2c(c1)nc(-c1ccccc1)n2C1CCCCC1 | 105% | 49.9% | 80.4% | 84.4% | 96.5% | 77.1% | 80.5% | 92.2% | 92.4% | 74.9%
11 | CN1C(=O)N(C)C2C1NN=c1s/c(=C\c3ccc(F)cc3)c(=O)n12 (stereo not given) | 58.5% | 11.4% | 31.5% | 29.4% | 38.5% | 58.7% | 28.8% | 29.7% | 1.68% (active) | 23.1%
12 | Cc1nn(C)c2ncnc(Nc3ccccc3Br)c12 | 103% | 97.1% | 111% | 85.2% | 104% | 99.2% | 95.8% | 99.9% | 105% | 101%
13 | CSc1nc(CC(C)C)c(C#N)c(=O)n1C | 70.7% | 68.8% | 58.4% | 47.3% | 58.7% | 65.7% | 73.9% | 75.9% | 78.6% | 70.7%
14 | Cn1cc(-c2ccc3occ(-c4cccc(-c5ccncc5)c4)c3n2)cn1 | 26.9% | 8.55% (active) | 21.2% | 35.4% | 4.67% (active) | 28.5% | 1.64% (active) | -23% (active) | 40.9% | 1.71% (active)
